Source: ChEMBL document CHEMBL3988442, “University of Dundee, Small-Polar-MMV Screening Library” (2021)

Each compound was assayed against T1, Aspartate--tRNA(Asp/Asn) ligase (Mycobacterium tuberculosis (strain ATCC 25618 / H37Rv)) (UniProt P9WFW3) (assay: Assay for Asp RNA synthetase-1 from Mycobacterium tuberculosis). Settings: 30 µM.
T1 sequence (whole entry): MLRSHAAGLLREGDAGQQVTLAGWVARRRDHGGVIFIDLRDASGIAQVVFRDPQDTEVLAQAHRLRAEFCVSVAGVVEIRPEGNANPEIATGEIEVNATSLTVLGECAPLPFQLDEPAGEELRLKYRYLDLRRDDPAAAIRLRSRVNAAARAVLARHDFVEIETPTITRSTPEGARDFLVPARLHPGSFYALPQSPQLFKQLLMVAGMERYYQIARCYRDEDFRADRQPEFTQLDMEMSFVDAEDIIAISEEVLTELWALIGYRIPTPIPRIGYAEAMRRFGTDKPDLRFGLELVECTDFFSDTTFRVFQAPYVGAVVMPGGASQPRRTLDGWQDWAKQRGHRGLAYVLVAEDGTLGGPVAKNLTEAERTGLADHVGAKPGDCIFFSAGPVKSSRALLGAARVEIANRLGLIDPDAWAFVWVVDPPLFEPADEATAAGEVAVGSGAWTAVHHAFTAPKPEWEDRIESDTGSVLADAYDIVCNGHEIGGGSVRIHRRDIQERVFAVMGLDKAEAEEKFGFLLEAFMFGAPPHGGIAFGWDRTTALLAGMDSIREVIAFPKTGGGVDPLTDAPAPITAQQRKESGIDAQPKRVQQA
Type: functional
Set-up: scale not given: direction of the effect not stated beside the values
CN(C(=O)Cn1nc(-c2ccc(F)cc2)ccc1=O)C1CCS(=O)(=O)C1 (stereo not given) was tested, and the Percent Effect was 3.06%.
CN(C)Cc1cnc2n1CCN(Cc1ccsc1)CC2 showed a Percent Effect of -5.79%.
Cc1cc(C)n(CC2CCCCN2C(=O)c2ccc3nncn3c2)n1 (stereo not given) gave a Percent Effect of -3.1%.
CCOc1ncccc1NC(=O)c1cc(C)c(C)s1 showed a Percent Effect of -2.03%.
Compound CSCC[C@H](NC(=O)Cn1ccc2c(Cl)cccc21)C(=O)O has a Percent Effect of -3.22%.
Work on CS(=O)(=O)N1C[C@@H]2CC[C@H](C1)N(Cc1cscn1)C2=O yielded a Percent Effect of 0.593%.
Cc1cc(N2CCC(N(C)C(=O)Nc3ccccc3)CC2)nc(C)n1 gave a Percent Effect of 7.13%.
Cc1nc(CN2CCn3cc(CNC(=O)C4CCC4)nc3C2)cs1 was tested, and the Percent Effect was 11%.
Compound COC(=O)c1ccc2ccn(CC3CCCO3)c(=O)c2c1 (stereo not given) has a Percent Effect of 7.1%.
COCC1CN(Cc2ccncc2)Cc2nnn(CC3CC3)c21 (stereo not given) was tested, and the Percent Effect was 0.981%.
In the case of Cc1cc(C)n(-c2cncc(NCCNC(=O)C(C)C)n2)n1, the Percent Effect is reported as 8.76%.
In the case of CSCCCN1CCn2nc(CNC(C)=O)cc2C1, the Percent Effect is reported as 3.05%.
With CCc1ccc(CCC(=O)N2CCOCC2c2ncon2)cc1 (stereo not given) the Percent Effect was 2.77%.
O=C1NC(c2ccccc2)=N[C@@]12CC[C@@H]1CN(CC3CCOCC3)C[C@@H]12 gave a Percent Effect of 1.31%.
In the case of O=C(N1CCCCC1)N1CCN(CC(O)c2ccc(F)cc2)CC1 (stereo not given), the Percent Effect is reported as -2.17%.
COCCN1CCN(Cc2cccc(C(N)=O)c2)CC1C (stereo not given) was tested, and the Percent Effect was -1.6%.
O=C(NC1CCS(=O)(=O)C1)N1CCN(c2cnccn2)CC1 (stereo not given) gave a Percent Effect of -1.72%.
Cc1ncsc1-c1nnc(C2CCN(Cc3ccc(F)cc3)CC2)o1 showed a Percent Effect of 4.24%.
COc1cc(CN2CCN(c3cccc(OC)c3)C(=O)C2)cc(OC)c1 showed a Percent Effect of -1.98%.
For CN(C)S(=O)(=O)c1ccc(OCCNCCn2cccn2)cc1, the Percent Effect was -6.56%.
CC(=O)N1CCC2(CCCN(C(=O)c3ccccc3)C2)C1 (stereo not given) showed a Percent Effect of -1.28%.
In the case of CCC(CC)NC(=O)Cn1nc(C)nc1-c1ccccc1, the Percent Effect is reported as -2.19%.
Cc1ccc(OCCCNC(=O)NC(C)c2nncn2C)cc1 (stereo not given) gave a Percent Effect of -2.1%.
O=C(c1cnc(C2CC2)s1)N1CCCC(n2cccn2)C1 (stereo not given) gave a Percent Effect of -2.52%.
Compound CC(C)CCn1[nH]c(CNc2ccccc2)nc1=O has a Percent Effect of 5.27%.
With c1cnc(-c2nc(CN3CCC(c4ccn[nH]4)CC3)cs2)nc1 the Percent Effect was -0.495%.
Compound COc1ccnc(N2CCN(C(=O)Cc3ccc(C)s3)CC2)n1 has a Percent Effect of 2.36%.
COC(=O)C(c1cc(F)ccc1F)N(C)C(=O)c1ccnc(C)n1 (stereo not given) was tested, and the Percent Effect was -0.393%.
Work on CC(CNC(=O)Nc1ccc(N(C)C)nc1)Cn1cccn1 (stereo not given) yielded a Percent Effect of 5.91%.
For Cc1ccc(CN2CCCn3c(nc(CN4CCCC4)cc3=O)C2)s1, the Percent Effect was 4.32%.
Compound Cc1oncc1C(=O)N1CCC2(CCN(Cc3ccccn3)C2=O)C1 (stereo not given) has a Percent Effect of -2.39%.
In the case of CCn1cc2c(n1)CN(Cc1ccncc1)CC2COCC1CC1 (stereo not given), the Percent Effect is reported as 1.43%.
With COc1ccc(OCCN(C)C(=O)NC(C)c2nncn2C)cc1 (stereo not given) the Percent Effect was -1.96%.
Compound O=C(NCC1CCSCC1)N(CCCO)C1CCc2ccccc21 (stereo not given) has a Percent Effect of 6.01%.
Work on CC(NC(=O)N1CCC(n2cncn2)CC1)c1ccc(F)cc1F (stereo not given) yielded a Percent Effect of -3.4%.
In the case of CNS(=O)(=O)c1ccc(C(=O)N2CCCC2c2ccccc2)o1 (stereo not given), the Percent Effect is reported as -0.871%.
For CCCNC(=O)C(C)NC(=O)CCc1ccccc1Br (stereo not given), the Percent Effect was 0.362%.
For Fc1cnc(N2CCn3cc(CNc4ccccn4)nc3C2)nc1, the Percent Effect was 1.02%.
With CCn1c(CN(C)C)nnc1C1CCN(Cc2cccc(OC)c2)CC1 the Percent Effect was 0.565%.
CN(C)C(=O)CS(=O)(=O)Cc1cc(Cl)c2c(c1)OCO2 gave a Percent Effect of 0.927%.

The compounds below were run against Shiga toxin 2 (Escherichia coli O157:H7) (UniProt P09385+P09386) (assay: E. coli 0.157:H7 Shiga Toxin SOP - stx2 screening assay). Settings: 30 µM.
Type: functional
Set-up: scale not given: direction of the effect not stated beside the values
CN(C(=O)Cn1nc(-c2ccc(F)cc2)ccc1=O)C1CCS(=O)(=O)C1 (stereo not given) showed a Percent Effect of 1.8%.
With CN(C)Cc1cnc2n1CCN(Cc1ccsc1)CC2 the Percent Effect was -3.72%.
With Cc1cc(C)n(CC2CCCCN2C(=O)c2ccc3nncn3c2)n1 (stereo not given) the Percent Effect was 14.5%.
CCOc1ncccc1NC(=O)c1cc(C)c(C)s1 gave a Percent Effect of 3.75%.
CSCC[C@H](NC(=O)Cn1ccc2c(Cl)cccc21)C(=O)O gave a Percent Effect of -22%.
Work on CS(=O)(=O)N1C[C@@H]2CC[C@H](C1)N(Cc1cscn1)C2=O yielded a Percent Effect of -13.6%.
In the case of Cc1cc(N2CCC(N(C)C(=O)Nc3ccccc3)CC2)nc(C)n1, the Percent Effect is reported as -20.7%.
Cc1nc(CN2CCn3cc(CNC(=O)C4CCC4)nc3C2)cs1 showed a Percent Effect of -50.1%.
For COC(=O)c1ccc2ccn(CC3CCCO3)c(=O)c2c1 (stereo not given), the Percent Effect was 6.53%.
In the case of COCC1CN(Cc2ccncc2)Cc2nnn(CC3CC3)c21 (stereo not given), the Percent Effect is reported as -28.3%.
Cc1cc(C)n(-c2cncc(NCCNC(=O)C(C)C)n2)n1 showed a Percent Effect of 2.01%.
With CSCCCN1CCn2nc(CNC(C)=O)cc2C1 the Percent Effect was -62.7%.
For CCc1ccc(CCC(=O)N2CCOCC2c2ncon2)cc1 (stereo not given), the Percent Effect was 20.7%.
O=C1NC(c2ccccc2)=N[C@@]12CC[C@@H]1CN(CC3CCOCC3)C[C@@H]12 gave a Percent Effect of -0.652%.
With O=C(N1CCCCC1)N1CCN(CC(O)c2ccc(F)cc2)CC1 (stereo not given) the Percent Effect was 31.9%.
Work on COCCN1CCN(Cc2cccc(C(N)=O)c2)CC1C (stereo not given) yielded a Percent Effect of -42.8%.
O=C(NC1CCS(=O)(=O)C1)N1CCN(c2cnccn2)CC1 (stereo not given) was tested, and the Percent Effect was -8.56%.
Work on Cc1ncsc1-c1nnc(C2CCN(Cc3ccc(F)cc3)CC2)o1 yielded a Percent Effect of -43.6%.
In the case of COc1cc(CN2CCN(c3cccc(OC)c3)C(=O)C2)cc(OC)c1, the Percent Effect is reported as -8.17%.
With CN(C)S(=O)(=O)c1ccc(OCCNCCn2cccn2)cc1 the Percent Effect was -13.8%.
Compound CC(=O)N1CCC2(CCCN(C(=O)c3ccccc3)C2)C1 (stereo not given) has a Percent Effect of -1.81%.
CCC(CC)NC(=O)Cn1nc(C)nc1-c1ccccc1 gave a Percent Effect of 23%.
Work on Cc1ccc(OCCCNC(=O)NC(C)c2nncn2C)cc1 (stereo not given) yielded a Percent Effect of 7.34%.
With O=C(c1cnc(C2CC2)s1)N1CCCC(n2cccn2)C1 (stereo not given) the Percent Effect was 24.9%.
With CC(C)CCn1[nH]c(CNc2ccccc2)nc1=O the Percent Effect was -8.36%.
Compound c1cnc(-c2nc(CN3CCC(c4ccn[nH]4)CC3)cs2)nc1 has a Percent Effect of -11.4%.
For COc1ccnc(N2CCN(C(=O)Cc3ccc(C)s3)CC2)n1, the Percent Effect was 5.8%.
Work on COC(=O)C(c1cc(F)ccc1F)N(C)C(=O)c1ccnc(C)n1 (stereo not given) yielded a Percent Effect of -2.56%.
In the case of CC(CNC(=O)Nc1ccc(N(C)C)nc1)Cn1cccn1 (stereo not given), the Percent Effect is reported as -40.9%.
In the case of Cc1ccc(CN2CCCn3c(nc(CN4CCCC4)cc3=O)C2)s1, the Percent Effect is reported as 7.63%.
Cc1oncc1C(=O)N1CCC2(CCN(Cc3ccccn3)C2=O)C1 (stereo not given) was tested, and the Percent Effect was -12.9%.
For CCn1cc2c(n1)CN(Cc1ccncc1)CC2COCC1CC1 (stereo not given), the Percent Effect was -18.6%.
Compound COc1ccc(OCCN(C)C(=O)NC(C)c2nncn2C)cc1 (stereo not given) has a Percent Effect of -14.8%.
With O=C(NCC1CCSCC1)N(CCCO)C1CCc2ccccc21 (stereo not given) the Percent Effect was -37.4%.
CC(NC(=O)N1CCC(n2cncn2)CC1)c1ccc(F)cc1F (stereo not given) showed a Percent Effect of 7.64%.
For CNS(=O)(=O)c1ccc(C(=O)N2CCCC2c2ccccc2)o1 (stereo not given), the Percent Effect was 34%.
For CCCNC(=O)C(C)NC(=O)CCc1ccccc1Br (stereo not given), the Percent Effect was -18.6%.
In the case of Fc1cnc(N2CCn3cc(CNc4ccccn4)nc3C2)nc1, the Percent Effect is reported as -67.4%.
With CCn1c(CN(C)C)nnc1C1CCN(Cc2cccc(OC)c2)CC1 the Percent Effect was -66.9%.
CN(C)C(=O)CS(=O)(=O)Cc1cc(Cl)c2c(c1)OCO2 showed a Percent Effect of 25.6%.
